# From PubChem BioAssay
# In the library only some 2% were active in any assay of this set; here they are far more common.
# LEDGF integ inh – blocks HIV-1 LEDGF/p75-dependent DNA integration; TR-FRET IN-LEDGF/p75 DNA integration, Eu/Cy5; inhibition, % at 3.7 µM; hit rate 0.64% among 370,000;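 active = inhibition above the screen-wide mean plus 3 SD, cut at about 13% in these data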;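 note: signal is the Cy5 over europium emission ratio at 671 and 618 nm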
# UHRF1 binding – human UHRF1 methylated DNA binding inhibitors; Q96T88; UHRF1 binding to methylated oligo, TR-FRET; inhibition, % at 4.4 µM; hit rate 0.75% among 370,000;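 note: UHRF1 SRA domain binding a hemimethylated CpG hairpin DNA probe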
# Target sequence (Q96T88 whole entry, looked up, the tested form may be a part): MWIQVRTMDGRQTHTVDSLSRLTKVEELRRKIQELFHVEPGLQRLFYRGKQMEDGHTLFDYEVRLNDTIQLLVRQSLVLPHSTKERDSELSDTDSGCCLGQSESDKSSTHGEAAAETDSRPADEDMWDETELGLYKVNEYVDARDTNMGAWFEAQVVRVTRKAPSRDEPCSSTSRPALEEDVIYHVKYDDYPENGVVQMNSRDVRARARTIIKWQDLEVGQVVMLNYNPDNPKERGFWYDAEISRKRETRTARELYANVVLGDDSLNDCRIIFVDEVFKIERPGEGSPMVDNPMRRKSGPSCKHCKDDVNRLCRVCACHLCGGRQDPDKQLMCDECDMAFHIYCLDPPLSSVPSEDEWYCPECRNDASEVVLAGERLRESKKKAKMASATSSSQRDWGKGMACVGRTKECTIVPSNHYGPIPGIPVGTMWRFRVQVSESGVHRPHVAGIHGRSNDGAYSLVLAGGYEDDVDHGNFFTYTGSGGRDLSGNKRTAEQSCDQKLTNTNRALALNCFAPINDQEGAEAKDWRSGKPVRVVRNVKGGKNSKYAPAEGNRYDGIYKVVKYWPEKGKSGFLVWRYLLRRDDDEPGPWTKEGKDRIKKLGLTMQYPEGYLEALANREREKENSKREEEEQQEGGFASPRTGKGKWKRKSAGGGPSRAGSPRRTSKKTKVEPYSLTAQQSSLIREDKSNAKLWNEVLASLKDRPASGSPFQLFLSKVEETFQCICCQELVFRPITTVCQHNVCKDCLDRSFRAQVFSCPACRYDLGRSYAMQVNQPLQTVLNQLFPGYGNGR
# Rin1-Abl PPI inh – human Rin1-Abl interaction inhibition; P00519+Q13671; TR-FRET Rin1/Abl binding, biochemical; inhibition, % at 7.35 µM; hit rate 0.4% among 360,000; AID 588664; in the data active = inhibition above about 5%, passing the limit was not always enough
# MBD2 inh – MBD2-methylated oligo binding inhibition; TR-FRET, MBD2 binding to methylated oligonucleotide; inhibition, % at 4.4 µM; Q9UBB5; hit rate 0.31% among 370,000; in the data active = inhibition above about 13%
# TCR-CD3 inh – human TCR-CD3 binding inhibition. TAMRA-labeled TCR probe fluorescence, biochemical. inhibition, % at 9.4 µM. hit rate 0.37% among 360,000. AID 651800; in the data active = inhibition above about 19%;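 note: recombinant mutant TCR 2C K166C tagged with TAMRA read by polarization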
# BSA probe FL – counter-screen for TCR-CD3 interaction inhibitors: BSA probe; shares compounds with TCR-CD3 inh; TAMRA-labeled BSA probe fluorescence counterscreen; inhibition, % at 9.4 µM; hit rate 10% among 1,200; in the data active = inhibition above about 23%
# TCR-CD3 conf – TCR-CD3 interaction inhibition, confirmation; inhibition, % at 9.4 µM; TAMRA-labeled TCR probe fluorescence binding assay; AID 652036; hit rate 48% among 1,200; shares compounds with TCR-CD3 inh; in the data active = inhibition above about 19%
# UHRF1 ctr MBD2 – inhibits human UHRF1 binding to methylated oligonucleotide, MBD2 counter-screen. shares compounds with MBD2 inh. TR-FRET. inhibition, % at 4.4 µM. hit rate 25% among 1,000;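 note: UHRF1 SRA domain binding a labeled hemimethylated CpG hairpin DNA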
# MBD2 confirm – MBD2-DBD methyl-DNA binding inhibition, TR-FRET confirmation; AID 720531; inhibition, % at 4.4 µM; TR-FRET MBD2-DBD binding to methylated oligonucleotide; shares compounds with MBD2 inh; hit rate 26% among 1,000; in the data active = inhibition above about 14%
# Hits are given with their value; – = inactive; · = no result given. Cut-off read from the data, not from the text of the source, unless noted: active = inhibition above about 21%; inactive = the rest.
SMILES,LEDGF integ inh,UHRF1 binding,Rin1-Abl PPI inh,MBD2 inh,TCR-CD3 inh,BSA probe FL,TCR-CD3 conf,others
O=C(/C=C/NCc1cccnc1)c1ccc(-c2ccccc2)cc1,–,–,–,–,–,·,·,
O=C(CSc1nnc(SCc2ccc(Cl)cc2)s1)N1CCN(C(=O)c2ccco2)CC1,–,–,–,–,–,·,·,
O=c1[nH]cnc2c1ncn2C1OC(CO)CC1F (stereo not drawn),–,–,–,–,–,·,·,
Cn1c(N)c(C(=O)COC(=O)Cn2cc(C(F)(F)F)ccc2=O)c(=O)n(C)c1=O,–,–,–,–,–,·,·,
CN(C)CCCNC(=O)c1c(N)[nH]c(C(=O)c2ccc(Br)cc2)c1-c1ccc(Br)cc1,–,–,·,–,–,·,·,
O=C(O)c1ccc(-n2cccc2/C=N\NC(=O)c2cc3cc(Br)ccc3o2)cc1,–,61.6,–,32.8,28.7,–,37.4,UHRF1 ctr MBD2=65.6;MBD2 confirm=40.8
CC1=NN(C(=O)c2ccccc2F)C(O)(c2ccc(Cl)cc2)C1 (stereo not drawn),–,–,–,–,23,–,–,
O=C(CNC(=O)/C=C/c1ccco1)N=Nc1c(O)[nH]c2ccccc12,34,53,–,30,29,–,43,UHRF1 ctr MBD2=65;MBD2 confirm=51
CCN1C(=O)[C@H]2[C@@H](c3ccc(-c4cc(C(C)=O)cs4)cc3)N3CCC[C@@]3(C(=O)OC)[C@H]2C1=O,–,–,–,–,–,·,·,
COc1ccc(C(C(=O)NCc2ccccc2)N(C(=O)c2snc(C(N)=O)c2N)C2CCCC2)cc1 (stereo not drawn),–,–,–,–,–,·,·,
Cc1cc(N)nc(=O)n1C1CC(O)C(CO)O1 (stereo not drawn),–,–,–,–,–,·,·,
Cc1ccc(OCc2nnc(SC(C)C(=O)O)n2-c2ccccc2)cc1 (stereo not drawn),–,–,–,–,–,·,·,
O=C1NC(=S)S/C1=C\C=C\c1ccc([N+](=O)[O-])o1,81.4,94.5,–,74.2,31.7,–,28.7,UHRF1 ctr MBD2=90.4;MBD2 confirm=47.4
C=CCNC(=O)c1ccc(N(CC=C)S(C)(=O)=O)cc1,–,–,–,–,–,·,·,
Cn1cccc1CC(=O)N/N=C/C=C/c1ccco1,48,53,–,23,20,–,–,UHRF1 ctr MBD2=26;MBD2 confirm=24
Cc1ccc(S(=O)(=O)N2CCN(C(=O)CSCc3ccc(C(C)C)cc3)CC2)cc1,–,–,–,–,–,·,·,
CCN(CC)CCCN1C(=O)C2=C(C1=O)C1N(C)c3ccccc3[C@@]13C[C@@H](CO)N(C(=O)CCC(=O)OC)C3=N2 (stereo partly drawn),–,–,·,–,·,·,·,
CC[C@@]1(C(=O)OC)N[C@H](CN(C)S(=O)(=O)c2ccc(-c3ccccc3)cc2)[C@@H]2C(=O)N(Cc3ccccc3)C(=O)[C@@H]21,–,–,–,–,–,·,·,
O=C(O)c1ccccc1C(=O)Nc1ccc(S(=O)(=O)Nc2nccs2)cc1,–,–,–,19.0,37.5,–,–,UHRF1 ctr MBD2=–;MBD2 confirm=–
COCCN(C(=O)COC(=O)c1cc2c(s1)CCC2)c1c(N)n(Cc2ccccc2)c(=O)[nH]c1=O,53.7,95.8,–,65.1,26.5,–,37.2,UHRF1 ctr MBD2=100.1;MBD2 confirm=91.1
CCC[C@H]1[C@@H](OC(=O)NC2CCCCC2)CC[C@@]23CCCN2C(=O)CCC[C@@H]13,–,–,·,–,·,·,·,
Clc1cccc(Cl)c1CSc1nnc2ccccn12,–,–,–,–,–,·,·,
CC1(C(=O)NCc2cccnc2)CCN1C(=O)Cc1cccs1 (stereo not drawn),–,–,–,–,–,·,·,
Cn1c2ccccc2c2cc(/C=N/NC(=O)c3cc(O)ccc3O)ccc21,41.9,–,–,–,42.8,–,23.2,
Nc1c(/C=C2/C=CC(=O)C(O)=C2)c(=O)nc2sc(CC(=O)N3CCCCC3)nn12,16,26,–,–,26,–,42,
SMILES,LEDGF integ inh,UHRF1 binding,Rin1-Abl PPI inh,MBD2 inh,TCR-CD3 inh,BSA probe FL,TCR-CD3 conf,others
COc1ccc(-c2cc(=O)oc3c(O)c(O)ccc23)cc1,–,–,–,–,21,–,–,
O=c1[nH]c(=S)[nH]c2c1C(c1ccc(Br)cc1)c1c([nH]c(=S)[nH]c1=O)O2,82.9,107.3,–,104.7,22.3,–,–,UHRF1 ctr MBD2=104.4;MBD2 confirm=88.4
CCC1=NN2C(=N)/C(=C\c3cccn3-c3c(C)cccc3C)C(=O)N=C2S1,–,–,–,–,–,·,·,
CCN(CC)C(=O)CSc1ncnc2c(-c3cccs3)nsc12,–,–,–,–,20,–,–,
C=C(C)Cn1c2ccc(NC(=O)NCCc3ccccc3)cc2c(=O)n1C,–,–,–,–,–,·,·,
CC(=O)c1cc(-c2ccc(F)cc2)n(CCC(=O)NC(C)(C)C)c1C,14.6,83.2,–,36.0,20.3,–,–,UHRF1 ctr MBD2=–;MBD2 confirm=–
O=C(COC(=O)c1c2c(nc3ccccc13)/C(=C/c1ccco1)CC2)NC1CCCC1,39.4,45.0,–,14.3,22.7,–,–,UHRF1 ctr MBD2=43.3;MBD2 confirm=31.9
COc1cc(OC)cc(-c2noc(-c3csc([C@@H]4O[C@H](CO)[C@H](O)[C@H](O)[C@H]4O)n3)n2)c1,–,–,–,–,–,·,·,
C[C@@H]1ON(C)[C@H]2C[C@H]3c4cc(-c5ccc(F)cc5)ccc4CCN3C[C@@H]12,–,–,·,–,–,·,·,
Cc1c(Cl)cccc1-c1ccc(CNCc2ccccn2)o1,–,–,–,–,–,·,·,
C[C@@H]1CCCCO[C@H](CN(C)S(=O)(=O)c2ccc(F)cc2)[C@@H](C)CN([C@H](C)CO)C(=O)c2cc(NC(=O)Nc3ccc(C(F)(F)F)cc3)ccc2O1,–,–,–,–,–,·,·,
COc1cccc2c1C(=O)c1c(O)c3c(c(O)c1C2=O)C[C@@](O)(C(C)=O)C[C@@H]3O[C@H]1C[C@H](N)[C@H](O)[C@H](C)O1,–,91.1,–,107.0,161.8,183.0,150.3,UHRF1 ctr MBD2=97.8;MBD2 confirm=109.8
Cc1cccc(-c2noc(CCCC(=O)N3CCOCC3)n2)c1,–,–,–,–,37,–,–,
Cc1ccc(C(=O)Nc2nc(-c3ccco3)c(-c3ccco3)s2)o1,85,88,–,40,31,–,–,UHRF1 ctr MBD2=–;MBD2 confirm=–
COc1ccccc1/C=N/N1C(=O)c2cccc3cccc(c23)C1=O,–,–,–,–,32,33,19,
CSc1ccccc1C(=O)NC1CCSc2ccccc21 (stereo not drawn),–,–,–,–,–,·,·,
COc1ccccc1NC(=O)C(C)N(C)Cc1ccc(Cl)s1 (stereo not drawn),–,–,–,–,–,·,·,
